# Assay results from PubChem BioAssay AID567 (The Scripps Research Institute Molecular Screening Center, 2006).
# The campaign covered roughly 65,000 compounds. About 370 (0.57%) were called active.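 Rule for the calls: active = activation above the screen-wide mean activation plus 3 SD (cut at about 19% in these data); inactive = the rest.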 Many of the other results were omitted from the sample, so actives are more common in it than they were.
# Molecular target: 5-hydroxytryptamine receptor 1A (Homo sapiens) (UniProt P08908)
# Assay: human 5-HT1a receptor agonists, primary screen, cell-based, CHO, Ga15 NFAT-bla reporter (AID 567);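 note: 0% = DMSO wells and 100% = 5-CT at EC100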
# Conditions: CHO 5-HT1a Ga15 NFAT-bla reporter, FRET ratio; at 10 µM; stronger effect = higher value
# Sequence of 5-hydroxytryptamine receptor 1A (Homo sapiens) (P08908 whole entry, looked up): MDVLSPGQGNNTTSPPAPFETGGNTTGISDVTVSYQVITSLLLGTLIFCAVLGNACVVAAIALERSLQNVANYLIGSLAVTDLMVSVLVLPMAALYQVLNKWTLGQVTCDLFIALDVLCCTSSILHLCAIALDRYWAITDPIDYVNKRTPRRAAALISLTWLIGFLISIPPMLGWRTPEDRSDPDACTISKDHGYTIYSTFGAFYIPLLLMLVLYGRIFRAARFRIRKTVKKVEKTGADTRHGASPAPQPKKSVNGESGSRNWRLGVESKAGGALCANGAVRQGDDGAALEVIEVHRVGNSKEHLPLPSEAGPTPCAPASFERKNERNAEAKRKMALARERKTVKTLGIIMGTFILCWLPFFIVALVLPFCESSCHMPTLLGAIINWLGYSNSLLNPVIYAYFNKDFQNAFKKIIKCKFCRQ
row,Structure (SMILES),activation
1,O=C(O)C1CSC(c2cccnc2)N1 (stereo not given),-3.3% (inactive)
2,CCOC(=O)C1CN(C)CCC1=O (stereo not given),-3.2% (inactive)
3,Fc1cccc(F)c1CN1CCN(Cc2c(F)cccc2F)CC1,-2.86% (inactive)
4,Cc1ccc2c(c1)C1CN(C)CCC1N2C(=O)Cn1nnc(-c2ccccc2F)n1 (stereo not given),1.76% (inactive)
5,CCc1cccc2c(C#N)cn(CC(=O)N3CCOCC3)c12,60.2% (active)
6,O=C(c1cc(-c2ccncc2)nc2ccccc12)N1CCC2(CC1)OCCO2,-2.03% (inactive)
7,COC(=O)C(O)(c1ccc(NC(=O)c2ccco2)c(OC)c1)C(F)(F)F (stereo not given),-0.22% (inactive)
8,CC1(C)C(c2ccccc2)=NC(c2cccnc2)=[N+]1[O-],49.7% (active)
9,CC(=O)N(C1=NCCCS1)c1ccccc1F,-0.07% (inactive)
10,COC(=O)C(c1ccccc1)N1CCCCCC1 (stereo not given),1.53% (inactive)
11,Cc1cccc(-n2c(C)nc3cc(C(=O)N4CCC5(CC4)OCCO5)ccc32)c1,27.3% (active)
12,CN1CCN(Cc2ccccc2C(F)(F)F)CC1,-1.3% (inactive)
13,CC(=O)N1CN2CN(C(C)=O)CC(C(=O)c3ccc(Br)cc3)(C2)C1,0.98% (inactive)
14,Cc1ccc(Cn2nnnc2CN2CCC(n3nnc4ccccc43)CC2)cc1,-1.46% (inactive)
15,O=C(c1cc2nc(-c3ccccc3)cc(-c3ccccc3)n2n1)N1CCC2(CC1)OCCO2,0.72% (inactive)
